The text below walks through data of PubChem BioAssay AID485317 (Broad Institute, 2010).

Screen size: about 290,000 compounds; about 11,000 (3.8%) were called active. The list comes from a sample in which actives are over-represented; it also holds similar structures and randomly drawn compounds. A number with no mark means an inactive call.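 The calls were made as follows: active = mean replicate inhibition above about 79%, with every replicate also reaching it (limit read from the data); inconclusive = only one of the two criteria met; inactive = mean below limit and not every replicate reaching it.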

The term inhibition denotes the change of the read-out against control, counted positive when it falls.

For this assay, the target named is FAD-linked sulfhydryl oxidase ALR (Homo sapiens) (UniProt P55789). The assay is described as follows: inhibitors of human ALR sulfhydryl oxidase, primary screen, biochemical, H2O2 detection, HRP-luminol luminescence, single point (AID 485317). Conditions: purified ALR, DTT oxidation, active compounds read high, concentration not given here.
Sequence of FAD-linked sulfhydryl oxidase ALR (Homo sapiens) (P55789 whole entry, looked up): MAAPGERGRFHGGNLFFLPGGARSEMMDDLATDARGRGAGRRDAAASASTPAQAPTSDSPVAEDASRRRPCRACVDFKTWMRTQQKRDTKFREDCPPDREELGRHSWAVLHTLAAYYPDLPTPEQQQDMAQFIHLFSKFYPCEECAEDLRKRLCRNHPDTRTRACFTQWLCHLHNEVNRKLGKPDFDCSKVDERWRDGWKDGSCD
On to `O=C(CCNC(=O)c1ccccc1Cl)NN=Cc1ccco1`, for which the inhibition was -3.45%. The result for `COc1ccc(C(=O)C2CCCN(C(=O)c3ccc(OC)o3)C2)c(C)c1` (stereo unspecified) reads -4%; that for `Oc1ccc(/C=N/NC2=NCCCCC2)c(O)c1`, 81.4% (active); that for `CCOC(=O)c1sc(=NC(=O)c2ccc(Br)cc2)n(C)c1C`, -3.96%.

In the case of `Cc1ccc(S(=O)(=O)NCCC(=O)NCc2ccc(Cl)cc2)cc1C`, the inhibition was -3.37%. As for `O=C1Nc2ccccc2/C1=C/c1ccnc2ccccc12`, the inhibition was -5.03%.

For `OCCCNc1nc(-c2ccccc2)c2cc(Cl)ccc2n1`, the inhibition was -2.06%. The result for `O=C(CSc1nc2[nH]c(=O)[nH]c(=O)c2s1)Nc1cccc(F)c1` reads 98.7% (active). As for `COc1ccc(F)cc1S(=O)(=O)NCC(c1ccc2c(c1)OCO2)N1CCN(C)CC1` (stereo unspecified), the figure is -4.58%. As for `COc1cc(C(=O)Nc2ncccc2C)ccc1OCC(=O)N1CCOCC1`, the figure is -1.3%; as for `Cc1c(NC(=O)C(C)OC(=O)c2c3c(nc4ccccc24)CCC(C)C3)c(=O)n(-c2ccccc2)n1C` (stereo unspecified), 18%. In the case of `COC(=O)c1nc(NC(=O)c2ccc(Cl)cc2)n[nH]1`, the inhibition was -3.46%. For the compound `COc1ccccc1NC(=O)CSc1nc2sc3c(c2c(=O)n1-c1ccccc1)CCN(C)C3`, the inhibition was 99% (active). As for `Cc1ccc(-c2ccnc3[nH]n(-c4ccccc4)c(=O)c23)cc1`, the figure is 1.8%. Regarding `Cn1c(Cc2cccc3ccccc23)nnc1SCC(=O)N1CCN(c2cccc(Cl)c2)CC1`, the inhibition was -3.36%. For the compound `O=C(N/N=C/c1ccc2c(c1)OCO2)c1ccc(Cn2cc([N+](=O)[O-])cn2)o1`, the inhibition is 29.3%.

As for `O=C(c1ccc(N2CCOCC2)c([N+](=O)[O-])c1)N1CCN(c2ccccc2F)CC1`, the inhibition was 0.595%. Consider `CC(=O)N/N=C(\C)c1ccc(Br)cc1Br`, for which the inhibition is -9.48%. As for `Cc1ccccc1NC(=O)CSC1=NCCN1`, the figure is 99.1% (active); as for `O=C(NCc1ccco1)/C(=C/c1cccc([N+](=O)[O-])c1)NC(=O)c1ccco1`, 69.6%. As for `CN1C(=O)/C(=C\c2ccc(-c3ccccc3)o2)SC1=S`, the figure is -6.32%; as for `CC(OC(=O)CN1C(=O)c2ccccc2C1=O)C(=O)c1ccccc1` (stereo unspecified), 4.65%; as for `O=C1CSC(c2cccc(F)c2)N1c1ccc(O)cc1` (stereo unspecified), -57.5%. The result for `Cc1nn(CC(=O)NCC2CCCO2)c(=O)c2cc3ccccc3n12` (stereo unspecified) reads -2.19%; that for `O=C(N/C(=C\c1ccc(O)cc1)C(=O)N1CCCCC1)c1ccccc1`, 99% (active).

In the case of `Cc1ccc(NNC(=O)c2cccs2)cc1Cl`, the inhibition was 2.62%.
